Measurements reported in PubChem BioAssay (NCATS).
Several values for one entry are separate records, joined by “and”; a condition that tells them apart may be missing. Identical values can stand only once. Inconclusive results are not listed. Unmarked numbers belong to inactive results. Activity calls are given as the source filed them. The call rests on the fitted dose curve; in most records, active means well fitted cell-killing curve with a large enough effect; inconclusive means small, poorly fitted or top-dose-only effect; inactive means flat fitted curve, though single readings scatter.

test: Cellular viability qHTS for adrenocortical cancer (ACC) cell line NCI-H295R (AID 1963990); conditions: CellTiter-Glo ATP luminescence, 48 h; series mostly up to 46.1 µM; activity change, negative = viability loss: at the top concentration; further: nearly all actives have a fitted effect of over 60% in size
Excerpt: PI: Naris Nilubol, MD Surgical Oncology Program, National Cancer Institute (NCI) National Institute of Health (NIH), Bethesda, Maryland Adrenocortical cancer (ACC) is a rare malignancy with poor survival outcomes and few treatment options. Currently, mitotane is the only FDA-approved therapy for ACC. Although adjuvant radiation therapy is rarely utilized, it has the potential to improve survival in select cases. Through a quantitative high-throughput drug screen (qHTS), we identified auranofin (AF), a thioredoxin reductase (TXNRD) inhibitor, as a promising candidate drug. This study aims to evaluate whether AF can enhance the efficacy of radiation therapy in the treatment of ACC. Two human ACC cell lines, SW-13 and NCI-H295R, were screened using the National Center for Advancing Translational Sciences (NCATS) Pharmaceutical Collection (NPC) and the Mechanism Interrogation PlatE (MIPE) library (~4,991 compounds). CellTiter-Glo (Cat # G7570, Promega, Madison, WI) was utilized to measure cell viability. Described herein are the results of the corresponding viability assay.
PROTOCOL TABLE (as described by Inglese J, Shamu CE and Guy RK. 2007) SEQUENCE No. (e.g., 1, 2, 3, etc.); […] (e.g., Cells, Incubation, Reagent, etc.); VALUE; DESCRIPTION. 1; Cells; 5 uL; white, solid-bottom, 1536-well tissue-culture treated plates. 2; Time; overnight culture at 37C with 5% CO2. 3; Compounds and control; 23 nL; Kalypsis pin tool (Wako USA) equipped with a 1536-well pin head to transfer to the assay plates. 4; Time; 48 hours; 37C with 5% CO2. 5; Reagent; 4 uL; CellTiter-Glo luminescent substrate mix. 6; Time; 20 min at room temperature. 7; Detection; Luminescence; ViewLux plate reader NOTES (numbers refer to Sequence numbers above) 1. NCI-H295R cells were harvested from a T175 flask and resuspended in ITS-supplemented DMEM serum-free medium at a concentration of 300 000 cells/mL. Then 5 uL of resuspended cells were dispensed into each well of white, solid-bottom, 1536-well tissue-culture-treated plates using a multidrop combi dispenser. The plates were covered with stainless steel gasket lids. 2-3. The plates were cultured overnight at 37C with 5% CO2. Twenty-three nL of compounds (eight selected concentrations from the NPC / MIPE) or positive control (10 mM stock of bortezomib) in DMSO was transferred to each well of the assay plate using a pin tool (Kalypsys, San Diego, CA, USA). The final concentration of the compounds in the 5 uL assay volume ranged from 0.5 nM to 46 uM. 4-6. After 48 hours of incubation at 37C and 5% CO2, 4 uL of CellTilter-Glo luminescent substrate mix (Promega, Madison, WI, USA) was added to each well. Then the plates were incubated for 20 minutes at room temperature. 7. After incubation, luminescence was measured using a ViewLux plate reader (PerkinElmer, Waltham, MA, USA) with a clear filter was used to measure the number of metabolically competent cells. To determine compound activity in the qHTS assay, the titration-response data for each sample was plotted and modeled by a four-parameter logistic fit yielding IC50 and efficacy (maximal response) values. Raw plate reads for each titration point were normalized relative to positive control ([…], 100% inhibition) and DMSO-only wells (basal, 0%). REFERENCES: Inglese J, Shamu CE and Guy RK, Reporting data from high throughput screening of small molecule libraries, Nature Chemical Biology, 2007, 3(8): 438-441. doi.org/10.1038/nchembio0807-438.

**Q.** For CC(C)(C(=O)O)c1ccc(C(O)CCCN2CCC(C(O)(c3ccccc3)c3ccccc3)CC2)cc1 (stereo not given), which “activity change, negative = viability loss” value is on record?
**A.** Its value is 5.01%.

**Q.** For CN1C(=O)C(Cc2c[nH]c3ccccc23)NC1=S (stereo not given), which “activity change, negative = viability loss” value is on record?
**A.** Its value is 3.98%.

**Q.** With CCC1Nc2cc(Cl)c(S(N)(=O)=O)cc2S(=O)(=O)N1 (stereo not given) as the compound, how does the “activity change, negative = viability loss” value read?
**A.** Its value is -24.7%.

**Q.** For Cc1cc(-n2nc3ccc(Cl)cc3n2)c(O)c(C(C)(C)C)c1, which “activity change, negative = viability loss” value is on record?
**A.** Its value is -0.369%.

**Q.** With Cn1c(NC[C@@H](N)Cc2ccccc2)nc(-c2ccncc2)c(-c2ccc3ccccc3c2)c1=O as the compound, how does the Potency read?
**A.** Its Potency is 31.6 µM (active).

**Q.** For Cc1cc(C)c(/C=C2\C(=O)Nc3ccccc32)[nH]1, which Potency is on record?
**A.** The Potency was “inactive”.

**Q.** Which Potency does the source give for Cn1cnc([N+](=O)[O-])c1Sc1ncnc2nc[nH]c12 here?
**A.** Its Potency is 3.98 µM (active) and 8.2 µM (active) and 5.62 µM (active).

**Q.** With C#C[C@]1(OC(C)=O)CC[C@H]2[C@@H]3CCC4=C/C(=N/O)CC[C@@H]4[C@H]3CC[C@@]21CC as the compound, how does the Potency read?
**A.** Its Potency is 20.6 µM (active).

**Q.** For CN1C2CCC1CC(OC(=O)C(CO)c1ccccc1)C2 (stereo not given), which “activity change, negative = viability loss” value is on record?
**A.** Its value is -9.69%.

**Q.** With N#Cc1c(NC(=O)c2cccc3ccccc23)sc2c1CCCC2 as the compound, how does the Potency read?
**A.** The Potency was 0.562 µM (active).

**Q.** For C[C@H]1COc2c(N3CCN(C)CC3)c(F)cc3c(=O)c(C(=O)O)cn1c23, which “activity change, negative = viability loss” value is on record?
**A.** Its value is -1.68%.

**Q.** For O=C1NCCN1CCN1CCC(c2cn(-c3ccc(F)cc3)c3ccc(Cl)cc23)CC1, which Potency is on record?
**A.** The Potency was 4.11 µM (active).

**Q.** For COc1cc(C=C2CCC/C(=C\c3ccc(O)c(OC)c3)C2=O)ccc1O, which Potency is on record?
**A.** Its Potency is 7.31 µM (active).

**Q.** With O=C(O)c1ccccc1NCCc1ccccc1 as the compound, how does the “activity change, negative = viability loss” value read?
**A.** Its value is -4.92%.

**Q.** With CN(C)Cc1cccc(N=C(c2ccccc2)c2c(O)[nH]c3cc(C(=O)N(C)C)ccc23)c1 as the compound, how does the “activity change, negative = viability loss” value read?
**A.** The value was -18%.

**Q.** Which “activity change, negative = viability loss” value does the source give for NC(CSCC(=O)O)C(=O)O (stereo not given) here?
**A.** The value was -1.39%.

**Q.** Which “activity change, negative = viability loss” value does the source give for CCCOC(=O)c1ccc(O)cc1 here?
**A.** The value was -27% [at 92.7 µM].

**Q.** With Oc1c(I)cc(Cl)c2cccnc12 as the compound, how does the Potency read?
**A.** The Potency was 14.6 µM (active).

**Q.** For NCCc1ccn[nH]1, which “activity change, negative = viability loss” value is on record?
**A.** Its value is -2.3%.

**Q.** With CCc1c(O)cc(O)c(C(=O)c2ccc(OCCN3CCOCC3)c(OC)c2)c1CC(=O)N(CCOC)CCOC as the compound, how does the “activity change, negative = viability loss” value read?
**A.** The value was -6.54%.

**Q.** With CC[C@@]1(c2ccccc2)NC(=O)N(C)C1=O as the compound, how does the “activity change, negative = viability loss” value read?
**A.** The value was 11.9%.

**Q.** For Cc1ccc(S(=O)(=O)NC(=O)NN2CCCCCC2)cc1, which “activity change, negative = viability loss” value is on record?
**A.** The value was -5.01%.

**Q.** With C[C@](N)(Cc1ccc(O)cc1)C(=O)O as the compound, how does the activity change, negative = viability loss read?
**A.** The activity change, negative = viability loss was -1.14% [at 3.81 µM].

**Q.** Which Potency does the source give for C=CC(=O)Nc1cccc(Nc2nc(Nc3ccc(NC4CN(CCF)C4)cc3OC)ncc2C(F)(F)F)c1 here?
**A.** Its Potency is 8.91 µM (active).

**Q.** With Cc1cc(C2CCCCC2)n(O)c(=O)c1 as the compound, how does the Potency read?
**A.** The Potency was 2 µM (active).

**Q.** For N#C/C(=C1/SC[C@@H](c2ccc(Cl)cc2Cl)S1)n1ccnc1, which “activity change, negative = viability loss” value is on record?
**A.** Its value is -5.06%.

**Q.** Which “activity change, negative = viability loss” value does the source give for Cc1ccccc1C(C(=O)NC1CCCCC1)N(C(=O)Cn1ccnc1C)c1cccc(F)c1 (stereo not given) here?
**A.** The value was -14.5%.

**Q.** For CNC(=O)c1c(F)cccc1Nc1nc(Nc2cc3c(cc2OC)CCN3C(=O)CN(C)C)nc2[nH]ccc12, which Potency is on record?
**A.** The Potency was 1.12 µM (active).

**Q.** Which “activity change, negative = viability loss” value does the source give for CC(COc1ccccc1)NC(C)C(O)c1ccc(O)cc1 (stereo not given) here?
**A.** The value was 1.17%.

**Q.** For O=C(O)c1ccc2cc(-c3ccc(O)c(C45CC6CC(CC(C6)C4)C5)c3)ccc2c1, which Potency is on record?
**A.** Its Potency is 0.708 µM (active).

**Q.** Which “activity change, negative = viability loss” value does the source give for COC(=O)c1cc(S(N)(=O)=O)ccc1OC here?
**A.** Its value is -4.48%.

**Q.** With CN1C(CSCC(F)(F)F)Nc2cc(Cl)c(S(N)(=O)=O)cc2S1(=O)=O (stereo not given) as the compound, how does the “activity change, negative = viability loss” value read?
**A.** Its value is 11.9%.

**Q.** Which Potency does the source give for Oc1cc(-c2nc(-c3ccccc3)[nH]c2-c2ccncc2)ccc1Cl here?
**A.** The Potency was 28.2 µM (active).

**Q.** Which “activity change, negative = viability loss” value does the source give for Cc1coc2ccccc2c1=O here?
**A.** Its value is -5.31%.

**Q.** With CCN1CCN(c2cc(-c3ccc(F)cc3)c3c(n2)CCCCCC3)CC1 as the compound, how does the “activity change, negative = viability loss” value read?
**A.** The value was -4.07% [at 20 µM].

**Q.** With CC(=O)N(CC(O)CN(C(C)=O)c1c(I)c(C(=O)NCC(O)CO)c(I)c(C(=O)NCC(O)CO)c1I)c1c(I)c(C(=O)NCC(O)CO)c(I)c(C(=O)NCC(O)CO)c1I (stereo not given) as the compound, how does the “activity change, negative = viability loss” value read?
**A.** The value was -12.7%.

**Q.** Which “activity change, negative = viability loss” value does the source give for C[C@@H]1CCN(C(=O)N2CCCC2)C[C@@H]1N(C)c1ncnc2[nH]ccc12 here?
**A.** Its value is 9.59%.

**Q.** Which Potency does the source give for CC(C)Oc1ccc(C(=O)N[C@H](CNC(=O)CN(C)C)Cc2ccc(-c3cn4cccc([C@H](C)O)c4n3)cc2)cc1Cl here?
**A.** The Potency was 0.316 µM (active).

**Q.** Which “activity change, negative = viability loss” value does the source give for O=C(O)Cc1ccccc1Oc1ccc(Cl)cc1Cl here?
**A.** Its value is 4.61%.

**Q.** Which “activity change, negative = viability loss” value does the source give for NS(=O)(=O)Cc1noc2ccccc12 here?
**A.** Its value is 0.682%.
